The campaign covered roughly 69,000 compounds. About 8,600 (12%) showed an effect of 50% or more. Shown is part of a subset that was picked to be rich in strong results.
The molecules below were run on Plasmodium berghei (assay: Screen against P. berghei liver stage (PbLuc), transformed with Luciferase, at 10uM). Conditions: tested at 10 uM.
Format: functional, HepG2

| Compound | INHIBITION |
| --- | --- |
| c1cnn(CCCO[C@@H]2CC[C@H]3[C@H]2OCCN3CC2CCOCC2)c1 | 26.3% |
| CCN(c1ccc(C(=O)N2CCCC2c2cnn(C)c2)cn1)C(C)C (stereo not given) | 48.4% |
| O=C(CCc1ccsc1)N1CCCC(N2CCNC2=O)C1 (stereo not given) | -5.26% |
| Cc1ccc(C(=O)N2CCC3(CCN(c4ccsc4)C3=O)C2)cn1 (stereo not given) | -14.3% |
| Cc1cc(NC(=O)CCn2nc(C)c3ccccc32)n(C(C)C)n1 | 59% |
| COc1cc(N2C[C@H](OCc3cccnc3)[C@H]3OCCC[C@H]32)ncn1 | 10.6% |
| Cc1c(C(=O)N2CCCSCC2)nnn1-c1ccccc1Cl | 26% |
| CC(C)c1nnc(NC(=O)N2CCCC2c2ccncc2)s1 (stereo not given) | -32.3% |
| CN(C)C(=O)CN(C)C(=O)c1csc(Br)c1 | -13.2% |
| CCCN(CCOC)C(=O)c1cc(Cn2c(C)nc3ccccc32)[nH]n1 | 65.7% |
| Cc1cc(C)cc(CN2CCN(Cc3cc(C#N)n(C)c3)CC2=O)c1 | 11.8% |
| CC(c1nc(C2CC2)no1)N1CCc2c(ncn2C)C1 (stereo not given) | 56% |
| Cc1cc(NC(=O)c2ccc(C)c(F)c2)[nH]n1 | -30.8% |
| CC(C)CNC(=O)NC(=O)C(C)Nc1cccc(CN2CCOC2=O)c1 (stereo not given) | -34.2% |
| CCc1ccc(NC(=O)N2Cc3c(CN(C)C)nn(C)c3C2)cc1 | 33% |
| Cc1cccc(C(C)(C)NC(=O)CCS(C)(=O)=O)c1 | 51% |
| CCN(CC1CCOC1)C(=O)c1ccc(-c2ccsc2)nc1C (stereo not given) | 19.7% |
| CCC1(CO)CCCN(C(=O)c2cc(COc3ccccc3F)[nH]n2)C1 (stereo not given) | -39.3% |
| Cc1ccc(N2CCOC(C)(C(=O)N(C)C)C2)nn1 (stereo not given) | 18.3% |
| CC(C)CN1Cc2c(C(=O)NC3CC3)ncn2-c2ccccc2S1(=O)=O | 50.9% |
| CC(NC(=O)NCc1cccs1)c1ccc2c(c1)CCC(=O)N2 (stereo not given) | -27.8% |
| Cc1ccnc(OC[C@]23COC[C@H]2CN(C(=O)Cc2ccsc2)C3)n1 | -39.9% |

| Compound | INHIBITION |
| --- | --- |
| Clc1snnc1CN1CCCC1Cn1cncn1 (stereo not given) | -11.4% |
| CCS(=O)(=O)N1CCc2ccc(NC(=O)Nc3cccc(SC)c3)cc21 | 88.4% |
| O=C(Nc1cccc(Cl)c1)c1nn(C2CCS(=O)(=O)C2)c2c1CCCC2 (stereo not given) | 79.8% |
| Cc1noc([C@@H](C)NCc2ccc(F)cc2)c1C(=O)O | -4.82% |
| CNC(=O)C1CN(C(C)C)CCN1c1ncccn1 (stereo not given) | 47.1% |
| CC(C)c1cncnc1N1CC[C@H](N2CCOCC2)[C@H](CCCO)C1 | 30.5% |
| O=C(NCc1nncn1C1CC1)c1ccccc1OCC1CC1 | 25.6% |
| CC(=O)N1CCO[C@@H]2CN(S(=O)(=O)c3ccc(F)cc3)CC[C@@H]2C1 | 45.4% |
| c1ccc(CN2CCc3nnc(COc4ccccn4)n3CC2)nc1 | 21.5% |
| CCc1ncc2c(n1)CN(CC(=O)Nc1cc(C)on1)CC2 | -7.31% |
| Cc1ncoc1C(=O)N1C[C@H]2CCC[C@@]2(COCc2cccnc2)C1 | 60.1% |
| COc1ccc(C(CNS(=O)(=O)c2cn(C)nc2C)N2CCCC2)cc1 (stereo not given) | 23.15% |
| CN(C)CCCN(Cc1cnn(C)c1)Cc1ccco1 | -9.35% |
| NC(=O)CCCNC(=O)Cc1csc(Cc2ccccn2)n1 | 46.6% |
| CCOc1ccccc1N1CCN(CC2(O)CCCNC2)CC1 (stereo not given) | 29.2% |
| O=C(CCCc1nnc(-c2ccccc2)o1)N1CCC1 | 28.8% |
| C=C(C)COc1cccc(C(=O)N2CCC3(CC2)CN(C)CCN3C)c1 | 46.1% |
| Cc1nccn1[C@@H]1CC[C@@H](NC(=O)Cn2c(C)nc3ccccc32)[C@H]1O | 23.9% |
| Cc1cnc(NC(=O)c2ccc(-n3ncc(C#N)c3N)cc2)s1 | 47.3% |
| O=C(C1CC=CC1)N1CCc2c(COCc3ccncc3)cncc2C1 | 6.8% |
| COCCOCC(=O)N1CCC2(CCCN(C3CCOCC3)C2=O)C1 (stereo not given) | -7.7% |
| Cc1cc(C)c2c(NCc3nncn3C3CCCCC3)ncnc2n1 | -41.4% |

| Compound | INHIBITION |
| --- | --- |
| CNc1nc2c(s1)C(c1cc(Cl)ccc1F)CC(=O)N2 (stereo not given) | 35.8% |
| Cn1nc2c(cc1=O)CN(c1nc3ccccc3s1)CC2 | -80.7% |
| COCC(=O)N1CCCC1c1nc(O)cc(C(C)C)n1 (stereo not given) | 0.301% |
| COc1cccc(-c2noc(C3CCN(CC(N)=O)C3)n2)c1 (stereo not given) | 41.2% |
| CS(=O)(=O)NC1CCN(c2cccc(F)c2C#N)CC1 | -12.1% |
| COc1cc(C)nc(N2CCN(C(=O)CN(C)C3CC3)CC2)n1 | -3.18% |
| O=C1CSC(c2ccncc2)c2c(n(C3CCOCC3)[nH]c2=O)N1 (stereo not given) | 52.1% |
| Cc1ccc(C(=O)N2CCCC(NC(=O)C(C)C)C2)c(O)c1 (stereo not given) | 54.4% |
| CC(C)OCCCNC(=O)CN1CCN(c2nccs2)C(C)C1 (stereo not given) | -27.5% |
| CC(C)NC(=O)NCc1cc(-c2cccc(Cl)c2)nn1C | 13% |
| O=C(c1cccnc1N1CCCC1)N1CCOC(c2ccccc2)C1 (stereo not given) | -30.2% |
| CC(C)Cc1nc(CN(C)c2cc(C(C)C)nc3ccnn23)no1 | -30.6% |
| Cc1nc(N2CCCC2)nc2c1CCN(Cc1ccoc1)CC2 | 8.03% |
| Cc1ccc(CN2CC[C@H]3OCC[C@@H](C(=O)N4CCCCO4)[C@@H]3C2)o1 | 61.5% |
| Cc1ccc(OC2(C(=O)O)CCN(C(=O)CCc3ccco3)CC2)cc1 | 31.4% |
| Cc1nn(CC(=O)NCc2cc3n(n2)CCCN(CC(C)C)C3)cc1Cl | 58.7% |
| CC(C)NC(=O)N(C)C(c1cccc(F)c1)c1ccccn1 (stereo not given) | -132% |
| COc1ccc(CN2CCc3nc4ccsc4c(=O)n3CC2)c(C)c1C | 92.9% |
| COC(=O)CCNC(=O)c1cnc(Cc2ccc(F)cc2)s1 | 18.3% |
| Cc1cc(NC(=O)CCN2CCCCC2Cn2cncn2)no1 (stereo not given) | 16.9% |
| Cc1cc(C(=O)NCc2ccc(N3CCCC(C(N)=O)C3)cc2)on1 (stereo not given) | 15.3% |
| Cc1cccc(N2CC[C@H]3[C@H](CO[C@@H]3CN(C)Cc3ccco3)C2)n1 | 65.3% |

| Compound | INHIBITION |
| --- | --- |
| COc1cccc2c(C)c(C(=O)N3CCNCC3C(N)=O)[nH]c12 (stereo not given) | 24.35% |
| CCn1nc2c(cc1=O)CN(CC(=O)Nc1nnc(C)s1)CC2 | -29.8% |
| CSc1ncn(-c2nc(N(C)C)nc(N(C)C)n2)n1 | 21.2% |
| Fc1ccccc1Oc1nccnc1C1CCCN(C2CCOCC2)C1 (stereo not given) | -3.02% |
| N#CCCN(Cc1cccnc1)C(=O)c1ccc(-n2cnnn2)cc1 | 18.6% |
| CCCNC(=O)c1nn(CC)cc1NC(=O)c1c(C)nn(C)c1C | -4.56% |
| NC(=O)C1CCN(c2ncc(-c3cnccn3)c([C@H]3CCCO3)n2)CC1 | -0.902% |
| COCCN(CC(C)C)C(=O)c1cccc(Nc2cnccn2)c1 | 46.6% |
| Cc1ccccc1CN1CCN(c2ncnc3c2NC(=O)CN3)CC1 | -4.76% |
| c1ccc(N2CCCC3(CCN(Cc4cccs4)C3)C2)nc1 (stereo not given) | 44.9% |
| Cc1cc(NC(=O)NCc2ccc(C)s2)no1 | 56.8% |
| c1ncn(CC2CCCN(CC3CCCCC3)C2)n1 (stereo not given) | -1.75% |
| Cc1noc2nc3c(c(C(=O)/N=c4\[nH]nc(C(C)C)s4)c12)CCC3 | 38% |
| Cc1ccccc1C1(CNC(=O)CCN2C(=O)CCC2=O)CC1 | 50.3% |
| c1ccc2oc(N3CCn4c(nnc4C4CC4)C3)nc2c1 | 68.4% |
| CCCN1CCC2(Cc3ccccc3NC2=O)C1 (stereo not given) | 36.2% |
| O=C1CC(c2cccnc2)c2c(sc3c2CCCC3)N1 (stereo not given) | 26.9% |
| Cc1ccc(CN2CCC3(CCC(C(=O)N(C)C)O3)CC2)o1 (stereo not given) | -7.28% |
| CN1CCCN(C(=O)NCc2cccnc2-n2cccn2)CC1 | 52.3% |
| COc1ncc(CN(CCCN2CCOCC2)Cc2ccc(C)o2)cn1 | 30.4% |
| Cc1nn(C)c2nc(N(Cc3ccccn3)CC3CCCO3)sc12 (stereo not given) | 3.17% |
| CC(C)(C)n1nc(C2CC2)cc1C(=O)NC1CCN(CC(N)=O)CC1 | 56% |

| Compound | INHIBITION |
| --- | --- |
| CCC(=O)N1CCC2(CC1)C(=O)N(C)CCN2Cc1csc(C)n1 | 13.6% |
| CC1CN(CC(=O)Nc2nccs2)CCN1Cc1nccn1C (stereo not given) | 26.675% |
| CC1(C(N)=O)CN(CC2CCC2)CCO1 (stereo not given) | -1.75% |
| O=C1CC2(CCN(C(=O)c3ccccn3)CC2)Oc2c(Br)cc(Br)cc21 | 34.2% |
| O=C(Cn1c(=O)n(Cc2ccco2)c2ncccc21)NC1CC1 | 39.7% |
| CC(=O)N1CCc2c(nc(N(C)C)nc2NC(C)Cc2cccs2)C1 (stereo not given) | 78.6% |
| COC1CN(C(=O)NC2CCCC2)CCC(=O)N(C)c2ccccc21 (stereo not given) | 56.3% |
| O=S1(=O)COCCN1Cc1ccc(F)c(F)c1 | 29.9% |
| CN(Cc1cn2c(n1)CN(Cc1ccc(F)cc1)CC2)Cc1ccco1 | 59% |
| O=C(NCCNS(=O)(=O)N1CCCCCC1)c1ncccc1O | -13.6% |
| Fc1cccc(C(NCc2ncc[nH]2)c2ccccn2)c1 (stereo not given) | -13.2% |
| Cn1cnc(S(=O)(=O)N2CCCC2c2cnccn2)c1 (stereo not given) | 22% |
| CN1CCCC(c2cccc(-c3cccc(F)c3)n2)C1 (stereo not given) | 36% |
| O=C(O)CSC1CCc2ccccc2NC1=O (stereo not given) | 18.4% |
| CCC(=O)N(c1ccc(C(=O)OC)cc1C)C(C)C | 20.9% |
| c1ccc(O[C@@H]2CN(Cc3nccs3)[C@@H]3CCCO[C@@H]32)nc1 | 27.6% |
| Cc1ccc(NC(=O)c2cc3c(=O)n(C)c(=O)n(C)c3nc2C)cc1Cl | -6.83% |
| NC1(CN2CCOCC2)CCCCC1 | 8.12% |
| CC(=O)N1CCN(Cc2nnc(C(C)(C)C)o2)CC1 | -33.2% |
| COCCc1noc(CN2CCc3nn(C(C)C)c(=O)cc3C2)n1 | 48.2% |
| Cc1nsc2ncc(C(=O)N3CCCC3c3cnn(C)c3)cc12 (stereo not given) | 19.2% |
| CC(C)CC(NC(=O)c1cccc(F)c1F)C(=O)Nc1cc[nH]n1 (stereo not given) | -36.4% |

— ChEMBL document CHEMBL4513216, “Probing the Open Global Health Chemical Diversity Library for Multistage-Active Starting Points for Next-Generation Antimalarials” (ACS Infect Dis, 2020)
